Results reported in the supplement of paper PMC11732987, “Enantioselective OTUD7B fragment discovery through chemoproteomics screening and high-throughput optimisation” (Communications Chemistry, 2025).

Tests used:
Experiment in all cases: log2 ratio of Biotin-Ahx-Ub-VS probe labelling (fragment/DMSO); higher = less target engagement (more negative = stronger competition), active = hit call of the paper (q ≤ 0.05, log2 ratio ≤ -1)
Settings in all cases: compound concentration: 200 uM; treatment time: 3 h
[1] = molecular target: USP34 (UniProt Q70CQ2)
In short: (§1)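 Each value is an average log2 ratio of fragment to vehicle, tested by unpaired t-test. The underlying Spectronaut label-free quantities were global-median-normalised, and only proteins with ≥2 unique peptides were included. Triplicate HEK293T lysate samples (495 µg) were exposed to fragment at 200 µM or vehicle for 3 h, then to Biotin-Ahx-Ub-VS at 0.5 µM final for 1 h, before NeutrAvidin enrichment of labelled DUBs, LysC and trypsin digestion, and diaPASEF LC-MS/MS.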

[2] = molecular target: T1, USP36 (UniProt Q9P275)
T1 sequence (whole entry): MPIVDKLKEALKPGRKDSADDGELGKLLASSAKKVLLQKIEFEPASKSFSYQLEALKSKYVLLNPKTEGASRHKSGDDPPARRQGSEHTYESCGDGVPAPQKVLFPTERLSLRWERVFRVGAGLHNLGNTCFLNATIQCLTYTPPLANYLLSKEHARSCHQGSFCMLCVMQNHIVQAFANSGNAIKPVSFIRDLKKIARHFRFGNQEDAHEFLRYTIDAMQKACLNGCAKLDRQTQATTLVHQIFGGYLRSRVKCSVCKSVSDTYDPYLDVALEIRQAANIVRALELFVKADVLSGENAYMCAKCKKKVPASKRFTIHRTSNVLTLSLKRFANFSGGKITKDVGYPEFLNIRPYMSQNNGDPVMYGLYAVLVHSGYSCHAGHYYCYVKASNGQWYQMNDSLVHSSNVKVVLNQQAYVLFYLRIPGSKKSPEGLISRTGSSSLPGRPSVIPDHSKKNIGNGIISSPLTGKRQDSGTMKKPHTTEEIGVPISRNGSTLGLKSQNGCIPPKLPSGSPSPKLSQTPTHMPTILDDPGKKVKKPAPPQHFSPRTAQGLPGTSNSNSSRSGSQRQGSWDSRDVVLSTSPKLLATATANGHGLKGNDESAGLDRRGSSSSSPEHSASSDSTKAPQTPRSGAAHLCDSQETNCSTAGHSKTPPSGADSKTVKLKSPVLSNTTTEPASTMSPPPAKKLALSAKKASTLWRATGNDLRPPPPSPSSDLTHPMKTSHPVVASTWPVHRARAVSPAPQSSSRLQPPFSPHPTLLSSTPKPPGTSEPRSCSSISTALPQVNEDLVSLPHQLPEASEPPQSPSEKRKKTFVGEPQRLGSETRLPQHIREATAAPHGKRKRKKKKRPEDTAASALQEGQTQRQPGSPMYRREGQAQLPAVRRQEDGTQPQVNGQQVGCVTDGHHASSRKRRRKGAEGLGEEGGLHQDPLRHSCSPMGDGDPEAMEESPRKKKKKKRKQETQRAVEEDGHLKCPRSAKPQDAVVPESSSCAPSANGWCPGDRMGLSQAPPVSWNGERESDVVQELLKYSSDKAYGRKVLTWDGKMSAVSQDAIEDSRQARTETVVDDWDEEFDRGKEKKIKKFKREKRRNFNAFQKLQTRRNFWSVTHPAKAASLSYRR
In short: as §1

[3] = molecular target: T2, USP38 (UniProt Q8NB14)
T2 sequence (whole entry): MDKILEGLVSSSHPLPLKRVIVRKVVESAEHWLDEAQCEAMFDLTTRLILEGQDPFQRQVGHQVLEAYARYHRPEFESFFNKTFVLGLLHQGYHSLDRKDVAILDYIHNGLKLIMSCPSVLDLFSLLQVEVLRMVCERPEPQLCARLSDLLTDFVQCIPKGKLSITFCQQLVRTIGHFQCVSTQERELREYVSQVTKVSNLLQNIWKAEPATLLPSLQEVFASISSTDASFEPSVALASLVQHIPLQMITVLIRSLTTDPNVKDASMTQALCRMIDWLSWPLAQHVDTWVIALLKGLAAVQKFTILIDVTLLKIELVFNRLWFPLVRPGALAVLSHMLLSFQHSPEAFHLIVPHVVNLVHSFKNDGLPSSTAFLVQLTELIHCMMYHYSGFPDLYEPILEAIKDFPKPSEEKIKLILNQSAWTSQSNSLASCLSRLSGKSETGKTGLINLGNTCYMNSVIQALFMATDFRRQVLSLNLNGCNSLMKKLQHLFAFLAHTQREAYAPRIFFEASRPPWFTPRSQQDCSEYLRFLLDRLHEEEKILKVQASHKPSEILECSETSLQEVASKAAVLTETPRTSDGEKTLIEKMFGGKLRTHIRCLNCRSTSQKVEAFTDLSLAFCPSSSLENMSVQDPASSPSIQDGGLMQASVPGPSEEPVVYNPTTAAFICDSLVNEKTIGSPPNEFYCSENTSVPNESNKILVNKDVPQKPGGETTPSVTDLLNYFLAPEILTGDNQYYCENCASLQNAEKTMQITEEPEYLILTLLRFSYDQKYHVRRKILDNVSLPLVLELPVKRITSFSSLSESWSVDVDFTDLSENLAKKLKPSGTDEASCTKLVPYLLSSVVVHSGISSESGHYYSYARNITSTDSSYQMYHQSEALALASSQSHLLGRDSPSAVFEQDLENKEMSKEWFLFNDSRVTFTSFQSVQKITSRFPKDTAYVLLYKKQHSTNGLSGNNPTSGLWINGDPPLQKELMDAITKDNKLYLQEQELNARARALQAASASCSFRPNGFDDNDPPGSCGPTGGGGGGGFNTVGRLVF
In short: as §1

[4] = molecular target: T3, USP39 (UniProt Q53GS9)
T3 sequence (whole entry): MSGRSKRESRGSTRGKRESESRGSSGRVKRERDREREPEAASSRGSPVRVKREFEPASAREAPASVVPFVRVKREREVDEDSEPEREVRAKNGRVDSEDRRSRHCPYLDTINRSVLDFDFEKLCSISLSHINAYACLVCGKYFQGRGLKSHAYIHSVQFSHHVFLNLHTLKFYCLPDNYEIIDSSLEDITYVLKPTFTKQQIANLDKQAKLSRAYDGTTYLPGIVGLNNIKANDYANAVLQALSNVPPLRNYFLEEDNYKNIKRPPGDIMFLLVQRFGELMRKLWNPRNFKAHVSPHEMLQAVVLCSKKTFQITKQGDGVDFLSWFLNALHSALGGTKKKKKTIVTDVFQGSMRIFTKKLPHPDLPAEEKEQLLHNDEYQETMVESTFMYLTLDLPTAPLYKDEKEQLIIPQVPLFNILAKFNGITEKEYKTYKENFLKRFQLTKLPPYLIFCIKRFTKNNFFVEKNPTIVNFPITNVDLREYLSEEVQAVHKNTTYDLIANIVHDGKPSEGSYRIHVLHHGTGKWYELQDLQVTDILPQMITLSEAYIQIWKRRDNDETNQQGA
In short: as §1

[5] = molecular target: T4, USP4 (UniProt Q13107)
T4 sequence (whole entry): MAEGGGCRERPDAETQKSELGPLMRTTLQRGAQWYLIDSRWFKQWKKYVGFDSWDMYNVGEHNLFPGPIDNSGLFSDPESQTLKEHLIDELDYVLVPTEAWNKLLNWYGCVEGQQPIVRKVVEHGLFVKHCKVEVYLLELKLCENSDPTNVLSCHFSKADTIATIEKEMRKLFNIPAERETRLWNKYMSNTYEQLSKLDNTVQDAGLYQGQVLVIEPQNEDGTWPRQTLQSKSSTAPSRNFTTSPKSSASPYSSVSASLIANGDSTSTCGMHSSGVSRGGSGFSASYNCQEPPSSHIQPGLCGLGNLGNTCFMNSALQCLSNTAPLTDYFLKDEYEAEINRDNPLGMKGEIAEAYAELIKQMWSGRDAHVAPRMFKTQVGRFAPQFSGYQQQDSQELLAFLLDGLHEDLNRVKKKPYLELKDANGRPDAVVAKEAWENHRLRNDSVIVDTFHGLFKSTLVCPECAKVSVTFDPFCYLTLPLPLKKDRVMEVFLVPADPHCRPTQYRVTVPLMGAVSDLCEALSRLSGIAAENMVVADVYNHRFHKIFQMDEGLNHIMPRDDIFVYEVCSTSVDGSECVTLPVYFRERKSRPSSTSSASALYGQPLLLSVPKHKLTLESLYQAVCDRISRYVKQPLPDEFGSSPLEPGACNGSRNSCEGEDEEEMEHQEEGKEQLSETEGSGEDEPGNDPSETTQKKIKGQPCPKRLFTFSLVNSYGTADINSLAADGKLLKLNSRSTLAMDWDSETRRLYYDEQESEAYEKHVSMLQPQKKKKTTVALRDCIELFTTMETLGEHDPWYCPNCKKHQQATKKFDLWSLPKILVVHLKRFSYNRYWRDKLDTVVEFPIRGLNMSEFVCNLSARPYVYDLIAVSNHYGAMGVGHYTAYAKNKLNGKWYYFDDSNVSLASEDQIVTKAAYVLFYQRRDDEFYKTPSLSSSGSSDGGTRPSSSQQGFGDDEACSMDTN
In short: as §1

Measured: log2 ratio of Biotin-Ahx-Ub-VS probe labelling

Sequence of USP34 (Q70CQ2 whole entry, the tested form may be a part): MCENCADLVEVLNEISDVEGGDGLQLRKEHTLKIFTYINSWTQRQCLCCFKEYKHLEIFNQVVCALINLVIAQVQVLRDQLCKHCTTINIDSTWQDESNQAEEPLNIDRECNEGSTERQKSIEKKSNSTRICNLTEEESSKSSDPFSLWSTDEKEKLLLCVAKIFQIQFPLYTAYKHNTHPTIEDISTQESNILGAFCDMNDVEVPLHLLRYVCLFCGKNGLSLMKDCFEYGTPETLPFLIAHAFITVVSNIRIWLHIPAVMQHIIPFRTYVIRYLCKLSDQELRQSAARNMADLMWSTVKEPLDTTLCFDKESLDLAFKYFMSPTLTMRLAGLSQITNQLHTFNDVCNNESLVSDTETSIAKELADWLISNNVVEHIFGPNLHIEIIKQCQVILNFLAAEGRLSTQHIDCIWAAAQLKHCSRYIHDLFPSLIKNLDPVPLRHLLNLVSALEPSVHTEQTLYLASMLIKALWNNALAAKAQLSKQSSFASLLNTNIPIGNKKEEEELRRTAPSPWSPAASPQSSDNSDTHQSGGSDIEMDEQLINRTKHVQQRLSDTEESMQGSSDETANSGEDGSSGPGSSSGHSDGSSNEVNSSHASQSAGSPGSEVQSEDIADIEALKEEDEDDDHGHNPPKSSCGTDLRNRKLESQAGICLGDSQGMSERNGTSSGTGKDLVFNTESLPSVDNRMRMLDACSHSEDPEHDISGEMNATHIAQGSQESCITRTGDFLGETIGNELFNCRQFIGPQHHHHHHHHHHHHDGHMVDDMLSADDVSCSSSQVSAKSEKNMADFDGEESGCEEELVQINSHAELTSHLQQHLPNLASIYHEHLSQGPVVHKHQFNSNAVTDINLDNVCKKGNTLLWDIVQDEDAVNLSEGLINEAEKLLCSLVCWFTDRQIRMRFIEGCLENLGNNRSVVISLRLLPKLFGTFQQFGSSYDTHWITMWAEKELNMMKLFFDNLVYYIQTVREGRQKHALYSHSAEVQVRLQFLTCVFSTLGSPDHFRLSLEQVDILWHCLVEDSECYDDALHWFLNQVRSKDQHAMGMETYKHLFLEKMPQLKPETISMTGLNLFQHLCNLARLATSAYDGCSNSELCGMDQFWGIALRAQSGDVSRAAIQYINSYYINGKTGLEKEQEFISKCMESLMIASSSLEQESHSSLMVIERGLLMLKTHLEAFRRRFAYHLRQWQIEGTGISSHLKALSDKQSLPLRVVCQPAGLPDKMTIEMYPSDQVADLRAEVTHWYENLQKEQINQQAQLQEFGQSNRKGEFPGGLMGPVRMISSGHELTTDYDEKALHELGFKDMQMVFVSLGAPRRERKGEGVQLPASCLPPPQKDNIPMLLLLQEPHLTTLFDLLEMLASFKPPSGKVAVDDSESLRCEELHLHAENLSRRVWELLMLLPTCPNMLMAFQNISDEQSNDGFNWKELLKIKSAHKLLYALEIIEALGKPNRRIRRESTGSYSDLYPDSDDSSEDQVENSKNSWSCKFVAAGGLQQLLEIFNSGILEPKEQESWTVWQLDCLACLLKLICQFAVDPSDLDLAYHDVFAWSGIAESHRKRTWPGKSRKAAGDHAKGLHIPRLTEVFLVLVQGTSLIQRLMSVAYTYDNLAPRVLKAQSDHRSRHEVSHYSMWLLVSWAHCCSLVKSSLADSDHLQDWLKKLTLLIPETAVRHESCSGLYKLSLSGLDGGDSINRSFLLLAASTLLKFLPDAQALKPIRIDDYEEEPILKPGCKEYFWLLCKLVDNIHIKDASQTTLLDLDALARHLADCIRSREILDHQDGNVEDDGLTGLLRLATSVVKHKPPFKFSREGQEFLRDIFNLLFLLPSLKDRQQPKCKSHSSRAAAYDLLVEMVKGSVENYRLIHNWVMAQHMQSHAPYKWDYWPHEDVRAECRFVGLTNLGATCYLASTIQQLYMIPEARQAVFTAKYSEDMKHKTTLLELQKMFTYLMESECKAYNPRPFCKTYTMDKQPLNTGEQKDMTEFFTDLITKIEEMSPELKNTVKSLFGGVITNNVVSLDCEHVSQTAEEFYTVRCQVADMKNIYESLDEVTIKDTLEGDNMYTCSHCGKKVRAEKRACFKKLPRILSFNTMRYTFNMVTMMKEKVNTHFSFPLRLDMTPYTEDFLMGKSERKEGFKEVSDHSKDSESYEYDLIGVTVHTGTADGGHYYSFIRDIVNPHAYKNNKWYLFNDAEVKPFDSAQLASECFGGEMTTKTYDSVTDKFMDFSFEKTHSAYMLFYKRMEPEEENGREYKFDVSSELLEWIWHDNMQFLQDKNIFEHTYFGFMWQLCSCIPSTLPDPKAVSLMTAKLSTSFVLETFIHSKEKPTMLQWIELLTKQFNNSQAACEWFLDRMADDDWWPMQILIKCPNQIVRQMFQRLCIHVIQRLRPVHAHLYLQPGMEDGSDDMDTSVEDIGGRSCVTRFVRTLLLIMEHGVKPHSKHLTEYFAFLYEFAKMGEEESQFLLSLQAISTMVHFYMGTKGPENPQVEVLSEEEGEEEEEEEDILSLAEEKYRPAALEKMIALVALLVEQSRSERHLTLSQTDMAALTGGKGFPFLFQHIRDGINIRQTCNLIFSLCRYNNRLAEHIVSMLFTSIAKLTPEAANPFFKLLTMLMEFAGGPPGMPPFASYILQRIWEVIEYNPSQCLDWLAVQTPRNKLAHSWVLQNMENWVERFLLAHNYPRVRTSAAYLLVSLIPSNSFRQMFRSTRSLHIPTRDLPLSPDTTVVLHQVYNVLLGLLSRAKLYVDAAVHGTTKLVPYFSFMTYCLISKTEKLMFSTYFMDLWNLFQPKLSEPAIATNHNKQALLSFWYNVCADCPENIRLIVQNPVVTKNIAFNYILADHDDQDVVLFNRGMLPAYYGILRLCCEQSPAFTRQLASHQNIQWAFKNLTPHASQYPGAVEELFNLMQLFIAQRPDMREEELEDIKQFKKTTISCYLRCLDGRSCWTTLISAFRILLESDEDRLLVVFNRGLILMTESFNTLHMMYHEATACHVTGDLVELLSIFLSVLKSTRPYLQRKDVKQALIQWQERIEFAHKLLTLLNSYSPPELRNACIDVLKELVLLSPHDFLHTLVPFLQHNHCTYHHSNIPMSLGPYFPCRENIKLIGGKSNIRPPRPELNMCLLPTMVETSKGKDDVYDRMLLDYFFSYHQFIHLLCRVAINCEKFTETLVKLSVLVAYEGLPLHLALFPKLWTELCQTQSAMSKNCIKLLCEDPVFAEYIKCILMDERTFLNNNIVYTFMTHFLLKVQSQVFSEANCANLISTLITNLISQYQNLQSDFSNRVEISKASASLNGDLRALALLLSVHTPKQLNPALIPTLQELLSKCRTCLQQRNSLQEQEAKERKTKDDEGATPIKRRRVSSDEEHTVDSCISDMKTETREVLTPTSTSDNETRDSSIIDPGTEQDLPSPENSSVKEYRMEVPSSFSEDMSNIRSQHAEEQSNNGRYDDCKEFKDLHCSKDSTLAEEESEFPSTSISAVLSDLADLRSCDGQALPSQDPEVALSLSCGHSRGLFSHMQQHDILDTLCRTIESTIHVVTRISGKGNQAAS

Cl.O=C(CCl)N1CCCC(c2ncc[nH]2)C1 (stereo not given)
inactive: [1] 0.00166 | [2] 0.0764 | [3] -0.0133 | [4] 0.00979 | [5] 0.124
